# PubChem BioAssay (NCATS)
# Several values for one entry are separate records, joined by “and”; a condition that tells them apart may be missing. Equal values may be shown once. Records with an inconclusive call do not appear. Unmarked numbers belong to inactive results. Activity calls are given as the source filed them. Calls follow the shape of the dose curve; as a rule, active = well fitted curve in the direction sought with a large enough effect; inconclusive = small, poorly fitted or top-dose-only effect, or another doubt; inactive = no such curve, though single readings can be large; an effect the other way counts as inactive or inconclusive.
# Columns and labels:
# HeLa = assay: Primary qHTS to identify gynecologic anti-cancer compounds using libraries of approved drugs and bioactive compounds (AID 1345084); conditions: Gynecologic cancer cell panel viability, ATPlite luminescence, 48 h; series mostly up to 57.5 µM; also: nearly all actives have a fitted effect of over 55% in size
# Procedure, shortened: (§1)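 Cells, 1,000 per well, plated 16 h, then exposed 48 h at 37 C to compounds. Viability by ATPlite luminescence after 15 min at room temperature.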
# OV90 = assay: as above; conditions: Gynecologic cancer cell panel viability, ATPlite luminescence, 48 h; series mostly up to 57.5 µM
# Procedure, shortened: as §1
# SKOV3 = assay: as above; conditions: Gynecologic cancer cell panel viability, ATPlite luminescence, 48 h; series mostly up to 57.5 µM
# Procedure, shortened: as §1
# PA-1 = assay: as above; conditions: Gynecologic cancer cell panel viability, ATPlite luminescence, 48 h; series mostly up to 57.5 µM
# Procedure, shortened: as §1
# Tov-21-G = assay: as above; conditions: Gynecologic cancer cell panel viability, ATPlite luminescence, 48 h; series mostly up to 57.5 µM
# Procedure, shortened: as §1
# JEG-3 = assay: as above; conditions: Gynecologic cancer cell panel viability, ATPlite luminescence, 48 h; series mostly up to 57.5 µM
# Procedure, shortened: as §1
# Hek293T = assay: as above; conditions: Gynecologic cancer cell panel viability, ATPlite luminescence, 48 h, control line for the selectivity index; series mostly up to 57.5 µM
# Procedure, shortened: as §1
# [1] = qHTS assay to identify inhibitors of the type 1 interferon - major histocompatibility complex class I in skeletal muscle: Counter screen cell viability and HiBit confirmation (AID 1347412); conditions: iHSKM muscle cells + IFN-b, HiBiT or CellTiter-Glo, 24 h; for Potency: HiBiT; as to all read-outs here: nearly all actives have a fitted effect of over 60% in size
# Procedure, shortened: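 After 24 h with human IFN-beta (4 ng/ml) and compound titrations (top 46 uM final, 1:3, 12 points), HLA-B HiBit myoblasts were lysed for either Nano-Glo HiBiT luminescence or CellTiter Glo viability on paired plates.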
# Tov112D = assay: Primary qHTS to identify gynecologic anti-cancer compounds using libraries of approved drugs and bioactive compounds (AID 1345084); conditions: Gynecologic cancer cell panel viability, ATPlite luminescence, 48 h; series mostly up to 57.5 µM; also: nearly all actives have a fitted effect of over 55% in size
# Procedure, shortened: as §1
# [2] = Drug repurposing screens with cells derived from glioblastoma tumor samples (AID 1345199); conditions: GBM patient neurospheres viability, ATP luminescence, 48 h; also: nearly all actives have a fitted effect of over 40% in size
# Procedure, shortened: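 Primary testing used CD133+ neurospheres from four GBM patients, seven concentrations, 48 h exposure and ATP-based viability; confirmation added three slower-growing patient lines.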
# [3] = at 46.1 µM (top of the series), tumour line C
# % is scaled to controls: 0 for no effect and ±100 for the full control effect; potency is read from the fitted curve at half-maximal effect.
structure (smiles),measurement,setting,value
COc1ccc(CCc2nc3c(C)c(-c4c(C)noc4C)c(C)cc3n2CCN2CCOCC2)cc1,Potency,HeLa,inactive
same,Potency,OV90,inactive
CC(=O)O[C@H]1[C@H](O)C[C@@]2(C)C(CC[C@]3(C)C2CC=C2C4CC(C)(C)CC[C@]4(C(=O)O)CC[C@]23C)C1(C)C (some centres not stated),Potency,OV90,inactive
same,Potency,SKOV3,11.2 µM (active)
CC[C@@H](C)Nc1cc(C(=O)NC2CC3CCC(C2)N3c2ccc(C(=O)C3CC3)cn2)c(C)cc1C(N)=O (some centres not stated),Potency,OV90,0.316 µM (active)
same,Potency,PA-1,0.355 µM (active)
same,Potency,Tov-21-G,0.398 µM (active)
O=C(Nc1cccc(C(F)(F)F)c1)Nc1ccc(Br)cc1-c1nn[nH]n1,Potency,JEG-3,inactive
CCCc1cc(C)[nH]c(=O)c1CNC(=O)c1cc(-c2ccnc(N3CCN(C)CC3)c2)cc2c1cnn2C(C)C,Potency,HeLa,35.5 µM (active)
same,Potency,PA-1,25.1 µM (active)
same,Potency,Tov-21-G,31.6 µM (active)
Oc1ccc(-c2cnc3ccc(NCc4ccco4)nn23)cc1,Potency,JEG-3,inactive
same,Potency,OV90,inactive
same,Potency,PA-1,28.2 µM (active)
same,Potency,SKOV3,14.1 µM (active)
COc1cccc(-c2cc(F)ccc2C2Cc3nc(N)nc(C)c3C(=O)N2)n1 (configuration not stated),Potency,Hek293T,0.282 µM (active)
same,Potency,PA-1,0.355 µM (active)
same,Potency,Tov-21-G,0.282 µM (active)
same,Potency,[1],0.0222 µM (active)
COc1cc(O)c2c(c1)C1OC1C[C@H](O)[C@H](O)C(=O)/C=C\C[C@H](C)OC2=O (some centres not stated),Potency,HeLa,inactive
same,Potency,SKOV3,inactive
same,Potency,Tov-21-G,17.8 µM (active)
C[C@H]1[C@H](/C=C/c2ccc(-c3ccccc3C#N)cn2)[C@@H]2[C@@H](C)OC(=O)[C@@H]2C[C@@H]1C,Potency,OV90,inactive
same,Potency,Tov112D,20 µM (active)
O=C(Nc1cccc2cccnc12)c1ccc(N2C(=O)[C@@H]3C4C=CC(C4)[C@@H]3C2=O)cc1,Potency,JEG-3,31.6 µM (active)
same,Potency,Tov-21-G,31.6 µM (active)
O=C1Nc2nc(-c3c(O)cccc3OCC3CC3)cc([C@@H]3CCCNC3)c2CO1,Potency,HeLa,inactive
same,Potency,JEG-3,inactive
same,Potency,Tov-21-G,14.1 µM (active)
same,Potency,Tov112D,22.4 µM (active)
same,Potency,[1],7.01 µM (active)
same,"activity change, negative = inhibition","[1]; Viability, at 45.9 µM (top of the series)",-25%
CCOC(=O)COc1ccc2c(=O)cc(-c3ccccc3)oc2c1,"activity, negative = cell killing","[2]; at 45.9 µM (top of the series), tumour line D",-18.4%
same,"activity, negative = cell killing",[2]; [3],-1.42% and -17.4%
CN1CCN(c2ccc(OC(F)(F)F)c(Nc3ncc4c(n3)-c3c(c(C(N)=O)nn3CCO)CC4)c2)CC1,Potency,HeLa,0.224 µM (active)
same,Potency,OV90,inactive
same,Potency,PA-1,0.282 µM (active)
same,Potency,Tov112D,0.316 µM (active)
CC1(C)CC[C@]23CO[C@@]4(CCC5[C@@]6(C)CC[C@H](O[C@@H]7OC[C@H](O[C@@H]8O[C@H](CO)[C@@H](O)[C@H](O)[C@H]8O[C@@H]8OC[C@@H](O)[C@H](O)[C@H]8O)[C@H](O)[C@H]7O[C@@H]7O[C@H](CO)[C@@H](O)[C@H](O)[C@H]7O)[C@@](C)(CO)C6CC[C@@]5(C)[C@]4(C)C[C@H]2O)[C@@H]3C1 (some centres not stated),"activity change, negative = cytotoxicity",HeLa,-0.159% [at 11.6 µM]
same,"activity change, negative = cytotoxicity",PA-1,-25.5% [at 11.6 µM]
C/C1=C\CCC2=CC(OC2=O)C(C)(C)/C=C/C1=O (configuration not stated),Potency,HeLa,inactive
same,Potency,PA-1,31.6 µM (active)
same,Potency,Tov112D,inactive
COC(=O)N1CCC(n2ncc3c(N4CCOCC4)nc(-c4ccc(NC(=O)NC5CC5)cc4)nc32)CC1,Potency,Hek293T,0.631 µM (active)
same,Potency,JEG-3,inactive
same,Potency,OV90,0.501 µM (active)
same,Potency,PA-1,1.41 µM (active)
C=C1[C@@H](OC(C)=O)CC[C@@]2(C)[C@@H](OC(C)=O)[C@H](OC(C)=O)C3=C(C)C[C@H](OC(=O)C(C)CC)[C@@H]([C@@H](OC(C)=O)[C@H]12)C3(C)C (some centres not stated),Potency,OV90,inactive
Cc1ccc(/C(=C\CN2CCCC2)c2cccc(/C=C/C(=O)O)n2)cc1,"activity, negative = cell killing",[2]; [3],-12.4%
same,Potency,[2]; tumour line A,35.5 µM (active)
CC(O)(C(=O)O)C1CCC2(C)C1CCC1(C)C2CCC2C3(C)CCC(O)C(C)(COC4OC(CO)C(O)C(O)C4O)C3CCC21C (configuration not stated),Potency,Hek293T,10 µM (active)
same,Potency,Tov112D,8.91 µM (active)
COc1ccc(-c2cc3onc(-c4ccncc4)c3c(=O)n2C)cc1,Potency,PA-1,inactive
same,Potency,SKOV3,1.78 µM (active)
same,Potency,Tov-21-G,inactive
Cc1cc2ncc(C(=O)NCC(C)(C)NCC(=O)N3CCC[C@H]3C#N)cn2n1,Potency,OV90,inactive
C=C1C(=O)O[C@@H]2[C@H]3C(C)=CC(=O)C3=C(C)CC[C@@H]12,Potency,HeLa,inactive
same,Potency,Tov-21-G,28.2 µM (active)
same,Potency,Tov112D,inactive
COc1cc(CCC2=NN=C(NC(=O)c3ccc(N4C[C@@H](C)N[C@@H](C)C4)cc3)C2)cc(OC)c1,Potency,HeLa,20 µM (active)
same,Potency,SKOV3,12.6 µM (active)
same,Potency,Tov-21-G,22.4 µM (active)
Cc1ccc(C(=O)Nc2ccc(CN3CCN(C)CC3)c(C(F)(F)F)c2)cc1C#Cc1cnc2[nH]ncc2c1,Potency,OV90,3.16 µM (active)
same,Potency,[1],0.394 µM (active)
COc1cc(NC(=O)c2cccc(-n3cc(NC(=O)Nc4cccc(C)c4)cn3)c2)cc(OC)c1OC,Potency,OV90,inactive
same,Potency,PA-1,inactive
N#CC(CCCN1CCC(O)(c2ccc(Cl)cc2)CC1)(c1ccccc1)c1ccccc1,Potency,Hek293T,inactive
same,Potency,JEG-3,inactive
same,Potency,OV90,15.8 µM (active)
same,Potency,PA-1,inactive
same,Potency,Tov-21-G,inactive
CC(C)=CCCC1(C)/C=C/C(OC(=O)C=C(C)C)C(C)(O)/C=C/C(=O)/C(CO)=C\C1 (configuration not stated),Potency,Hek293T,8.91 µM (active)
CC(=O)OC1[C@H]2[C@@H](C[C@@H](C)[C@@H]3C=CC(=O)[C@@]13C)OC(=O)[C@@H]2C (some centres not stated),Potency,OV90,inactive
same,Potency,PA-1,35.5 µM (active)
Oc1cccc(C2NC(=S)Nc3cccc(F)c32)c1 (configuration not stated),Potency,JEG-3,22.4 µM (active)
same,Potency,OV90,inactive
same,Potency,Tov112D,10 µM (active)
